Shown are actives, neighbours in structure and some others; about 6.7% of the full set was active somewhere.
T cruzi growth-1 = T. cruzi intracellular proliferation inhibitors, primary screen, cell-based, beta-gal Tulahuen parasites, NIH3T3 host, luminescence; inhibition, % at 8.34 µM; T. cruzi beta-gal in NIH3T3, GalScreen luminescence, 90 h; 77,000 tested, 5.9% active;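 active = mean inhibition above about 93%, with at least 55% of replicates each passing it, limit read from the data, passing the limit was not always enough; inconclusive = only one of those two conditions holds; inactive = neither condition holds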
C diff HTS = C. difficile growth inhibitors, primary screen, HTS; Clostridium difficile clinical isolate growth, OD600, 24 h; hits give low values; growth activity, negative = inhibition, % at 16 µg/mL (by protocol); 86,000 tested, 0.25% active;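 active = mean growth activity at or below -80% and every replicate also at or below -80%; inconclusive = mean at or below -80% but some replicate above -80%; inactive = mean growth activity above -80%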;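 also: 0% = DMSO wells and -100% = levofloxacin 16 µg/mL wells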
Pf Dd2 inh = P. falciparum Dd2 growth inhibitors, primary screen, SYBR Green fluorescence, single dose replicates; 72 h; hits give low values; activity change, % at 10 µM; 94,000 tested, 2.3% active; AID 1159554, 2015; in the data active = activity change below about -80%; inconclusive = no clear call, values can overlap the other calls
T cruzi growth-2 = T. cruzi intracellular proliferation inhibitors, confirmation, cell-based, NIH3T3 host, beta-gal parasite, luminescence, cherry-pick; T. cruzi beta-gal in NIH3T3, GalScreen luminescence, 90 h; shares compounds with T cruzi growth-1; 5,600 tested, 72% active; inhibition, % at 8.35 µM;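 active = mean replicate inhibition above about 95% and at least 55% of replicates individually reaching it, limit read from the data; inconclusive = only one of the two criteria is met; inactive = neither criterion is met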
T cruzi growth-3 = inhibitors of intracellular T. cruzi replication, confirmation, NIH3T3 host cells, beta-gal parasites, cherry-pick, set 2; shares compounds with T cruzi growth-1; T. cruzi beta-gal in NIH3T3, GalScreen luminescence, 90 h; inhibition, % at 2.09 µM; 5,600 tested, 21% active; AID 651740, 2012;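 active = mean inhibition above about 95%, with at least 55% of replicates also reaching it, limit read from the data; inconclusive = meets just one of the two conditions; inactive = meets neither condition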;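 also: plate controls were neutral control median for no effect and positive control median for full effect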
NIH3T3 tox = cytotoxicity in mouse NIH/3T3 fibroblasts, confirmation, cytotoxicity control for T. cruzi proliferation inhibitor project, cell-based, cherry-pick, single point; shares compounds with T cruzi growth-1; cytotoxicity (signal decrease), % at 8.35 µM; 5,600 tested, 14% active; NIH/3T3 viability, CellTiter-Glo ATP luminescence, 90 h; AID 651742, 2012;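 active = mean signal decrease across replicates above about 35% based on untreated-well scatter, with enough replicates individually passing, limit read from the data; inconclusive = no rule stated though some were filed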;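 also: 0% = median of neutral control wells and 100% = median of positive control wells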
NIH3T3 tox 2 = NIH/3T3 fibroblast cytotoxicity, confirmation, cytotoxicity control, cell-based, cherry-pick, single point, set 2 | shares compounds with T cruzi growth-1 | NIH/3T3 viability, CellTiter-Glo ATP luminescence, 90 h | inhibition, % at 24.9 µM | 5,600 tested, 56% active;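 active = mean loss of cell viability signal at or above a set limit, and enough replicates individually reaching it; inconclusive = meets only the mean limit or only the replicate share; inactive = meets neither condition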;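 also: 0% = median of neutral control wells and 100% = median of positive control wells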
Active calls of the source: *.

Screening O=C(C[C@@H]1C=C[C@H](NC(=O)CC2CC2)[C@H](CO)O1)NCc1ccc(-c2ccccc2)cc1 returned T cruzi growth-1 15.9 and Pf Dd2 inh 12.9.
For C[C@@H]1CCCCO[C@@H](CN(C)C(=O)CCCN(C)C)[C@H](C)CN([C@@H](C)CO)C(=O)c2cc(NC(=O)CCC(F)(F)F)ccc2O1 the results were T cruzi growth-1 29.9, C diff HTS -5.1 and Pf Dd2 inh 34.1.
Screening CN1c2ccc(-c3ccc(C#N)cc3)cc2[C@@H]2[C@@H](CCN2C(=O)CC2CC2)[C@@H]1CO returned T cruzi growth-1 inconclusive, C diff HTS 6.1, Pf Dd2 inh 6.1, T cruzi growth-2 100.1*, T cruzi growth-3 inconclusive, NIH3T3 tox 46.8* and NIH3T3 tox 2 79.8*.
Screening C[C@@H]1CN([C@@H](C)CO)C(=O)c2cc(NC(=O)Cc3cn(C)c4ccccc34)ccc2O[C@@H]1CN(C)Cc1ccncc1 returned T cruzi growth-1 30.3, C diff HTS -8.6 and Pf Dd2 inh -14.2.
`O=C(C[C@@H]1C[C@H]2c3cc(NC(=O)c4ccc5c(c4)OCO5)ccc3O[C@H]2[C@H](CO)O1)NCc1cccnc1` gave T cruzi growth-1 12.1 and Pf Dd2 inh 2.3.
For C[C@@H]1CN([C@H](C)CO)C(=O)Cc2cc(NC(=O)C3CCCCC3)ccc2O[C@H]1CN(C)Cc1ccc(C(F)(F)F)cc1 the results were T cruzi growth-1 82.5, C diff HTS 80.1 and Pf Dd2 inh 3.5.
For Cc1ccc(S(=O)(=O)N(C)C[C@@H]2Oc3ccc(NS(=O)(=O)c4cccs4)cc3CC(=O)N([C@H](C)CO)C[C@H]2C)cc1 the results were T cruzi growth-1 49.0, C diff HTS 3.4 and Pf Dd2 inh -7.6.
`C[C@@H]1CCCCO[C@@H](CN(C)C(=O)Nc2ccccc2)[C@H](C)CN([C@@H](C)CO)C(=O)c2cc(NS(=O)(=O)c3ccc(Cl)cc3)ccc2O1` gave T cruzi growth-1 inconclusive, C diff HTS 1.3, Pf Dd2 inh -17.3, T cruzi growth-2 108.2*, T cruzi growth-3 66.7, NIH3T3 tox 2.9 and NIH3T3 tox 2 4.4.
Screening N#C[C@H]1[C@H](c2ccc(C#Cc3ccc(F)cc3)cc2)[C@H](CO)N1C(=O)Cc1ccncc1 returned T cruzi growth-1 inconclusive, C diff HTS -13.6, Pf Dd2 inh -72.6, T cruzi growth-2 89.4, T cruzi growth-3 87.3, NIH3T3 tox -24.3 and NIH3T3 tox 2 inconclusive.
Screening Cc1cccc(-c2ccc([C@H]3[C@H](CO)N4CCCCN(S(=O)(=O)c5cccs5)C[C@@H]34)cc2)c1 returned T cruzi growth-1 114.7*, C diff HTS -0.9, Pf Dd2 inh -8.2, T cruzi growth-2 107.7*, T cruzi growth-3 77.8, NIH3T3 tox 29.1 and NIH3T3 tox 2 104.7*.
For CC(C)NC(=O)Nc1ccc2c(c1)CC(=O)N([C@H](C)CO)C[C@H](C)[C@H](CN(C)S(=O)(=O)c1ccc(Cl)cc1)O2 the results were T cruzi growth-1 102.2*, C diff HTS -2.5, Pf Dd2 inh -14.2, T cruzi growth-2 -51.8, T cruzi growth-3 -24.0, NIH3T3 tox -30.4 and NIH3T3 tox 2 9.1.
`COc1ccc(CN(C)C[C@H]2Oc3ccc(NC(=O)Cn4cnnn4)cc3CC(=O)N([C@H](C)CO)C[C@@H]2C)cc1` gave T cruzi growth-1 85.6, C diff HTS -3.5 and Pf Dd2 inh 6.2.
Cc1ccc(S(=O)(=O)Nc2ccc3c(c2)C(=O)N([C@H](C)CO)C[C@@H](C)[C@H](CN(C)C(=O)c2ccccc2)OCCCC[C@@H](C)O3)cc1 was read as T cruzi growth-1 43.0, C diff HTS 3.0 and Pf Dd2 inh -16.6.
Screening CO[C@H]1CN(C)C(=O)c2ccc(NC(C)=O)cc2OC[C@H](C)N(C(=O)C2CCOCC2)C[C@H]1C returned T cruzi growth-1 -38.9 and Pf Dd2 inh -5.4.
C[C@@H]1CCCCO[C@H](CN(C)C(=O)C2CCCCC2)[C@@H](C)CN([C@H](C)CO)C(=O)c2cc(NC(=O)Nc3ccc(C(F)(F)F)cc3)ccc2O1 was read as T cruzi growth-1 120.4*, C diff HTS 13.6, Pf Dd2 inh -41.8, T cruzi growth-2 105.3*, T cruzi growth-3 86.9, NIH3T3 tox 9.6 and NIH3T3 tox 2 inconclusive.

High-throughput results as filed in PubChem BioAssay.
